# The supplement of paper PMC8728848
# The sample as a whole holds a higher share of the strongest signals than the screen did.
# Legend:
# Assay in all cases: glycan array binding signal (z-score within array); higher = stronger binding
# Settings in all cases: glycan notation: IUPAC condensed, linker removed; mutation: W10H
# [1] = biological target: Fuc(a1-2)Gal(b1-3)GalNAc(b1-3)Gal(a1-4)Gal(b1-4)Glc
# Procedure, shortened: (§1)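 Negative Z-scores can be read as non-binding. The Z-score is calculated within each array and then averaged across arrays of one protein sequence at different concentrations or buffers and across linkers. Arrays, 3228 in all, were curated from the Consortium for Functional Glycomics database and kept only where the protein sequence was available.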
# [2] = biological target: Fuc(a1-2)Gal(b1-3)[Fuc(a1-4)]GlcNAc
# Procedure, shortened: as §1
# [3] = biological target: Fuc(a1-2)Gal(b1-4)[Fuc(a1-3)]GlcNAc(b1-3)Gal(b1-4)[Fuc(a1-3)]GlcNAc(b1-3)Gal(b1-4)[Fuc(a1-3)]GlcNAc
# Procedure, shortened: as §1
# [4] = biological target: Fuc(a1-2)Gal(b1-4)[Fuc(a1-3)]GlcNAc(b1-3)[Neu5Ac(a2-6)Gal(b1-4)GlcNAc(b1-6)]Gal(b1-4)Glc
# Procedure, shortened: as §1
# [5] = biological target: Fuc(a1-2)[Gal(a1-3)]Gal(b1-3)GlcNAc(b1-3)GalNAc
# Procedure, shortened: as §1
# [6] = biological target: Fuc(a1-2)[Gal(a1-3)]Gal(b1-3)GlcNAc(b1-6)GalNAc
# Procedure, shortened: as §1
# [7] = biological target: Fuc(a1-2)[Gal(a1-3)]Gal(b1-4)GlcNAc(b1-2)Man
# Procedure, shortened: as §1
# [8] = biological target: Fuc(a1-2)[Gal(a1-3)]Gal(b1-4)GlcNAc(b1-3)[Fuc(a1-2)[Gal(a1-3)]Gal(b1-4)GlcNAc(b1-6)]GalNAc
# Procedure, shortened: as §1
# [9] = biological target: Fuc(a1-2)[GalNAc(a1-3)]Gal(b1-3)GalNAc(b1-3)Gal(a1-4)Gal(b1-4)Glc
# Procedure, shortened: as §1
# [10] = biological target: Fuc(a1-3)[Gal(b1-4)]GlcNAc(b1-2)Man(a1-3)[Fuc(a1-3)[Gal(b1-4)]GlcNAc(b1-2)Man(a1-6)]Man(b1-4)GlcNAc(b1-4)[Fuc(a1-6)]GlcNAc
# Procedure, shortened: as §1
# [11] = biological target: Fuc(a1-3)[Gal(b1-4)]GlcNAc(b1-3)Gal(b1-4)[Fuc(a1-3)]GlcNAc
# Procedure, shortened: as §1
# [12] = biological target: Fuc(a1-3)[Gal(b1-4)]GlcNAc(b1-3)GalNAc
# Procedure, shortened: as §1
# [13] = biological target: Fuc(a1-3)[GalNAc(b1-4)]GlcNAc6S
# Procedure, shortened: as §1
# Gal(a1-2)Gal = biological target: Gal(a1-2)Gal
# Procedure, shortened: as §1
# Gal(a1-3)Gal(b1-3)GlcNAc = biological target: Gal(a1-3)Gal(b1-3)GlcNAc
# Procedure, shortened: as §1
# Gal(a1-4)Gal(b1-4)Glc = biological target: Gal(a1-4)Gal(b1-4)Glc
# Procedure, shortened: as §1
# [14] = biological target: Gal(a1-4)Gal(b1-4)GlcNAc(b1-3)Gal(b1-4)Glc
# Procedure, shortened: as §1
# Gal(b1-2)Gal = biological target: Gal(b1-2)Gal
# Procedure, shortened: as §1
# Gal(b1-3)Gal = biological target: Gal(b1-3)Gal
# Procedure, shortened: as §1
# Gal(b1-3)GlcNAc(b1-2)Man = biological target: Gal(b1-3)GlcNAc(b1-2)Man
# Procedure, shortened: as §1
# [15] = biological target: Gal(b1-3)GlcNAc(b1-3)Gal(b1-4)[Fuc(a1-3)]GlcNAc
# Procedure, shortened: as §1
# [16] = biological target: Gal(b1-3)[GlcNAc(b1-6)]GalNAc
# Procedure, shortened: as §1
# [17] = biological target: Gal(b1-4)GlcNAc(b1-2)Man(a1-3)[Gal(b1-4)GlcNAc(b1-2)Man(a1-6)]Man(b1-4)GlcNAc(b1-4)GlcNAc
# Procedure, shortened: as §1
# [18] = biological target: Gal(b1-4)GlcNAc(b1-2)[Gal(b1-4)GlcNAc(b1-4)]Man(a1-3)[GlcNAc(b1-4)][Gal(b1-4)GlcNAc(b1-2)[Gal(b1-4)GlcNAc(b1-6)]Man(a1-6)]Man(b1-4)GlcNAc(b1-4)GlcNAc
# Procedure, shortened: as §1
# [19] = biological target: Gal(b1-4)GlcNAc(b1-2)[Gal(b1-4)GlcNAc(b1-6)]Man(a1-6)[Gal(b1-4)GlcNAc(b1-2)Man(a1-3)]Man(b1-4)GlcNAc(b1-4)[Fuc(a1-6)]GlcNAc
# Procedure, shortened: as §1
# [20] = biological target: Gal(b1-4)GlcNAc(b1-2)[Gal(b1-4)GlcNAc(b1-6)]Man(a1-6)[GlcNAc(b1-4)][Gal(b1-4)GlcNAc(b1-2)Man(a1-3)]Man(b1-4)GlcNAc(b1-4)GlcNAc
# Procedure, shortened: as §1
# [21] = biological target: Gal(b1-4)GlcNAc(b1-3)Gal(b1-4)GlcNAc(b1-2)[Gal(b1-4)GlcNAc(b1-3)Gal(b1-4)GlcNAc(b1-6)]Man(a1-6)[Gal(b1-4)GlcNAc(b1-3)Gal(b1-4)GlcNAc(b1-2)Man(a1-3)]Man(b1-4)GlcNAc(b1-4)GlcNAc
# Procedure, shortened: as §1
# [22] = biological target: Gal(b1-4)GlcNAc(b1-3)Gal(b1-4)GlcNAc(b1-6)[Gal(b1-3)]GalNAc
# Procedure, shortened: as §1
# [23] = biological target: Gal(b1-4)GlcNAc(b1-3)[Fuc(a1-3)GlcNAc(b1-6)]Gal(b1-4)Glc
# Procedure, shortened: as §1
# [24] = biological target: Gal(b1-4)GlcNAc(b1-6)GalNAc
# Procedure, shortened: as §1
# Gal6S(b1-3)GlcNAc6S = biological target: Gal6S(b1-3)GlcNAc6S
# Procedure, shortened: as §1
# Gal6S(b1-4)Glc = biological target: Gal6S(b1-4)Glc
# Procedure, shortened: as §1
# Gal6S(b1-4)GlcNAc = biological target: Gal6S(b1-4)GlcNAc
# Procedure, shortened: as §1
# GalNAc(a1-3)Gal = biological target: GalNAc(a1-3)Gal
# Procedure, shortened: as §1
# GalNAc3S(b1-4)GlcNAc3S = biological target: GalNAc3S(b1-4)GlcNAc3S
# Procedure, shortened: as §1
# [25] = biological target: GlcA3S(b1-3)Gal(b1-4)GlcNAc(b1-3)Gal(b1-4)Glc
# Procedure, shortened: as §1
# [26] = biological target: Man(a1-2)Man(a1-2)Man(a1-6)[Man(a1-3)]Man
# Procedure, shortened: as §1
# [27] = biological target: Man(a1-2)Man(a1-3)[Man(a1-2)Man(a1-6)]Man
# Procedure, shortened: as §1
# [28] = biological target: Man(a1-2)Man(a1-3)[Man(a1-2)Man(a1-6)]Man(a1-6)[Man(a1-2)Man(a1-2)Man(a1-3)]Man
# Procedure, shortened: as §1
# [29] = biological target: Man(a1-2)Man(a1-3)[Man(a1-2)Man(a1-6)]Man(a1-6)[Man(a1-2)Man(a1-2)Man(a1-3)]Man(b1-4)GlcNAc(b1-4)GlcNAc
# Procedure, shortened: as §1
# [30] = biological target: Man(a1-2)Man(a1-3)[Man(a1-6)]Man(a1-6)[Man(a1-2)Man(a1-3)]Man(b1-4)GlcNAc(b1-4)GlcNAc
# Procedure, shortened: as §1
# [31] = biological target: Man(a1-2)Man(a1-6)[Man(a1-3)]Man(a1-6)[Man(a1-2)Man(a1-2)Man(a1-3)]Man
# Procedure, shortened: as §1
# [32] = biological target: Man(a1-2)Man(a1-6)[Man(a1-3)]Man(a1-6)[Man(a1-2)Man(a1-2)Man(a1-3)]Man(b1-4)GlcNAc(b1-4)GlcNAc
# Procedure, shortened: as §1
# Man(a1-3)[Man(a1-6)]Man = biological target: Man(a1-3)[Man(a1-6)]Man
# Procedure, shortened: as §1
# [33] = biological target: Man(a1-3)[Man(a1-6)]Man(a1-6)[Man(a1-2)Man(a1-3)]Man(b1-4)GlcNAc(b1-4)GlcNAc
# Procedure, shortened: as §1
# [34] = biological target: Man(a1-3)[Man(a1-6)]Man(a1-6)[Man(a1-3)]Man(b1-4)GlcNAc(b1-4)GlcNAc
# Procedure, shortened: as §1
# [35] = biological target: Man(a1-3)[Man(a1-6)]Man(b1-4)GlcNAc(b1-4)GlcNAc
# Procedure, shortened: as §1
# [36] = biological target: Neu5Ac(a2-3)Gal(b1-3)GalNAc(b1-3)Gal(a1-4)Gal(b1-4)Glc
# Procedure, shortened: as §1
# [37] = biological target: Neu5Ac(a2-3)Gal(b1-3)GalNAc(b1-4)Gal(b1-4)Glc
# Procedure, shortened: as §1
# [38] = biological target: Neu5Ac(a2-3)Gal(b1-3)GlcNAc(b1-2)Man(a1-3)[GlcNAc(b1-4)][Neu5Ac(a2-3)Gal(b1-3)GlcNAc(b1-2)Man(a1-6)]Man(b1-4)GlcNAc(b1-4)GlcNAc
# Procedure, shortened: as §1
# [39] = biological target: Neu5Ac(a2-3)Gal(b1-3)GlcNAc(b1-3)GalNAc
# Procedure, shortened: as §1
# Neu5Ac(a2-3)Gal(b1-4)Glc = biological target: Neu5Ac(a2-3)Gal(b1-4)Glc
# Procedure, shortened: as §1
# [40] = biological target: Neu5Ac(a2-3)Gal(b1-4)[Fuc(a1-3)]GlcNAc6S
# Procedure, shortened: as §1
# [41] = biological target: Neu5Ac(a2-6)Gal(b1-4)GlcNAc(b1-3)Gal(b1-4)GlcNAc(b1-3)Gal(b1-4)GlcNAc
# Procedure, shortened: as §1
# [42] = biological target: Neu5Ac(a2-8)Neu5Ac(a2-3)[GalNAc(b1-4)]Gal(b1-4)Glc
# Procedure, shortened: as §1
# [43] = biological target: Neu5Ac(a2-8)Neu5Ac(a2-8)Neu5Ac(a2-8)Neu5Ac(a2-3)[GalNAc(b1-4)]Gal(b1-4)Glc
# Procedure, shortened: as §1
# [44] = biological target: Neu5Gc(b2-6)Gal(b1-4)GlcNAc
# Procedure, shortened: as §1
binder,measurement,setting,value
Banana lectin (Musa acuminata) (protein) MNGAIKVGAHGGNGGSAFDMGPAYRIISVKIFSGDVVDGVDVTFTYYGKTETRHYGGSGGTPHEIVLQEGEYLVGMAGEVANYHGAVVLGKLGFSTNKKAYGPFGNTGGTPFSLPIAAGKISGFFGRGGKFLDAIGVYLEPLEHHHHHH,glycan array binding signal (z-score),[1],-0.164
same,glycan array binding signal (z-score),[2],-0.188
same,glycan array binding signal (z-score),[3],-0.169
same,glycan array binding signal (z-score),[4],-0.189
same,glycan array binding signal (z-score),[5],-0.17
same,glycan array binding signal (z-score),[6],-0.147
same,glycan array binding signal (z-score),[7],-0.169
same,glycan array binding signal (z-score),[8],-0.183
same,glycan array binding signal (z-score),[9],-0.156
same,glycan array binding signal (z-score),[10],-0.148
same,glycan array binding signal (z-score),[11],-0.146
same,glycan array binding signal (z-score),[12],-0.16
same,glycan array binding signal (z-score),[13],-0.194
same,glycan array binding signal (z-score),Gal(a1-2)Gal,-0.177
same,glycan array binding signal (z-score),Gal(a1-3)Gal(b1-3)GlcNAc,-0.171
same,glycan array binding signal (z-score),Gal(a1-4)Gal(b1-4)Glc,-0.169
same,glycan array binding signal (z-score),[14],-0.141
same,glycan array binding signal (z-score),Gal(b1-2)Gal,-0.172
same,glycan array binding signal (z-score),Gal(b1-3)Gal,-0.168
same,glycan array binding signal (z-score),Gal(b1-3)GlcNAc(b1-2)Man,-0.145
same,glycan array binding signal (z-score),[15],-0.174
same,glycan array binding signal (z-score),[16],-0.157
same,glycan array binding signal (z-score),[17],-0.187
same,glycan array binding signal (z-score),[18],-0.175
same,glycan array binding signal (z-score),[19],-0.143
same,glycan array binding signal (z-score),[20],-0.204
same,glycan array binding signal (z-score),[21],-0.113
same,glycan array binding signal (z-score),[22],-0.088
same,glycan array binding signal (z-score),[23],-0.141
same,glycan array binding signal (z-score),[24],-0.163
same,glycan array binding signal (z-score),Gal6S(b1-3)GlcNAc6S,-0.174
same,glycan array binding signal (z-score),Gal6S(b1-4)Glc,-0.156
same,glycan array binding signal (z-score),Gal6S(b1-4)GlcNAc,-0.124
same,glycan array binding signal (z-score),GalNAc(a1-3)Gal,-0.158
same,glycan array binding signal (z-score),GalNAc3S(b1-4)GlcNAc3S,-0.165
same,glycan array binding signal (z-score),[25],-0.164
same,glycan array binding signal (z-score),[26],7.33
same,glycan array binding signal (z-score),[27],2.86
same,glycan array binding signal (z-score),[28],6.5
same,glycan array binding signal (z-score),[29],2.96
same,glycan array binding signal (z-score),[30],9.34
same,glycan array binding signal (z-score),[31],5.18
same,glycan array binding signal (z-score),[32],6.56
same,glycan array binding signal (z-score),Man(a1-3)[Man(a1-6)]Man,2.82
same,glycan array binding signal (z-score),[33],13.5
same,glycan array binding signal (z-score),[34],3.07
same,glycan array binding signal (z-score),[35],6.6
same,glycan array binding signal (z-score),[36],-0.167
same,glycan array binding signal (z-score),[37],-0.186
same,glycan array binding signal (z-score),[38],-0.163
same,glycan array binding signal (z-score),[39],-0.169
same,glycan array binding signal (z-score),Neu5Ac(a2-3)Gal(b1-4)Glc,-0.159
same,glycan array binding signal (z-score),[40],-0.176
same,glycan array binding signal (z-score),[41],-0.171
same,glycan array binding signal (z-score),[42],-0.146
same,glycan array binding signal (z-score),[43],-0.153
same,glycan array binding signal (z-score),[44],-0.185
